# A selection: hits, their analogues and other compounds. The true share with any hit is near 2.8%.
# EP2 modulator = EP2 receptor (human) modulation | induction, % at 25 µM | P43116 | 260,000 compounds, 0.83% hits | EP2-expressing cells, cAMP HTRF FRET, PGE2 co-stimulation;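 active means compounds whose cAMP rise, as percent of the full-agonist control response, exceeds 60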;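 further: rat C6 glioma line stably carrying human EP2 under a CMV promoter; the protocol text gives 20 µM as final concentration; 100% = response of wells given 1 µM PGE2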
# NCF1 inh = inhibitors of human p47phox binding | P14598 | p47phox/p22phox peptide binding, fluorescence polarization, 2 h | inhibition, % at 24.7 µM | 220,000 compounds, 0.53% hits | AID 1274;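 active means inhibition above about 30%, limit read from the data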;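 further: 0% = p47phox with labelled peptide and 100% = labelled peptide alone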
# Target sequence (P14598 whole entry, looked up): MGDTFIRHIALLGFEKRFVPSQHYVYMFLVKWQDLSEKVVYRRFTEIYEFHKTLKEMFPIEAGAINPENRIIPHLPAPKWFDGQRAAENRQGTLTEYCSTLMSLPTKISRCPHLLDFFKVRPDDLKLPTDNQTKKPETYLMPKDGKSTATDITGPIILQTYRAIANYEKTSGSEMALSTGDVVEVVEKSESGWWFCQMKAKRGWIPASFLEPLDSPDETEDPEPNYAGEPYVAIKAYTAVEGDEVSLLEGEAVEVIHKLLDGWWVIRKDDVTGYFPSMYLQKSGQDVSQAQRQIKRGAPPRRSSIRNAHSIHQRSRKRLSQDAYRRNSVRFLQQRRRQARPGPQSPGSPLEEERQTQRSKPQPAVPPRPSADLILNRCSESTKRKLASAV
# HSV replic up = HSV replication enhancement. 220,000 compounds, 0.005% hits. maximum fold increase. AID 1956. HSV replication augmentation in cells, fold increase; in the data active means maximum fold increase above about 1.5; inconclusive means no clear call, values can overlap the other calls; tested in PC3 cells
# EP2 antag = blocks the human prostaglandin E2 receptor EP2 | P43116 | C6 glioma cells expressing human EP2, cAMP TR-FRET; cells stimulated with saturating PGE2 | inhibition, % at 25 µM | 260,000 compounds, 0.52% hits;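 active means percent inhibition above 40 after rounding to a whole number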;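 further: rat C6 glioma host cells with rolipram phosphodiesterase inhibitor present; the protocol text gives 20 µM as final concentration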
# Wee1 stabilizer = inhibitors of human Wee1 degradation; P30291; 220,000 compounds, 1.2% hits; reporter increase, % at 5 µM; HeLa Luc-Wee1K328M stability, luciferase luminescence; 100% = proteasome inhibitor MG132 effect;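 active means activation above the mean of all tested compounds plus 3 SD, set per screening run, cut at about 8.8% in these data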;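 further: cells exposed to compound for 20 h before luminescence read; 0% = DMSO alone and 100% = MG132 at 30 µM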
# Furin inhibitor = human furin inhibition | purified furin, fluorogenic substrate cleavage | P09958 | 220,000 compounds, 0.061% hits | AID 463115 | inhibition, % at 20 µM or 30 µM; in the data active means inhibition above about 25%
# The depositor's hits bear a star; i = inactive; ? = inconclusive; . = no result given; ! = a repeat was not active.
SMILES,EP2 modulator,NCF1 inh,HSV replic up,EP2 antag,Wee1 stabilizer,Furin inhibitor
CC1=Nc2cccc3cccc(c23)N1,-5,158*,i,2,-3,12
CCc1ccc2[nH]c(=O)c(CN(C(=O)Nc3ccc(OC)cc3)C3CCCC3)cc2c1,21,.,.,10,.,.
CCOC(=O)C1=C(C)N(c2ccc(OC)cc2)C(=O)/C1=C\c1cccs1,15,1,i,2,4,-9
O=C(/C=C/c1ccco1)Nc1cc(Br)c(O)c(Br)c1,-24,.,.,10,.,.
CCc1cccc(NS(=O)(=O)c2ccc3c(c2)oc(=O)n3C)c1,-11,40*,.,.,-2,-12
CCNC(=O)C(=O)NCCc1c[nH]c2ccccc12,-47,.,.,8,.,.
C=CCCCN(Cc1ccccc1)S(=O)(=O)c1ccccc1Br,61*,-9,i,6,.,-15
COCCN(CCOC)c1nc(-c2ccc(C)cc2)nc2ccccc12,39,.,.,11,.,.
Cn1c2ccccc2n2c(=O)n(CC(=O)NCCc3ccccc3)nc12,-20,.,.,9,.,.
Fc1ccc(-n2cc(-c3ccccc3)c3c(N4CCOCC4)ncnc32)cc1,62*,-7,i,11,-1,-30
COc1cccc(C(=O)Nc2nc3ccc(NC(C)=O)cc3s2)c1,-48,.,.,14,.,.
CC1CCc2nc(NC(=O)c3ccco3)sc2C1 (centres undefined),-5,-7,i,18,0,-6
Cc1ccc(C(=O)OCCN(C)Cc2ccccc2)cc1,6,19,i,2,9.2*,-17
O=C(O)c1cc(S(=O)(=O)N2CCOCC2)ccc1N1CCCCC1,21,-5,i,4,-3,-9
C1CCC(N2CCN(C3CCCC3)CC2)CC1,-6,.,.,11,.,.
CN(C)c1ccc(C(=C2C=CC(=[N+](C)C)C=C2)c2ccccc2)cc1,11,.,.,81*,.,.
COc1cccc(NC(=S)N(CCCN2CCCC2)Cc2cccn2Cc2ccc(Cl)cc2)c1,-23,-10,i,5,1,-6
COc1cccc(N2CCN(C(=S)NCCc3ccccc3)CC2)c1,-16,-15,i,12,-1,-14
O=C(CSc1ncnc2sc3c(c12)CCCC3)OCc1ccccc1,62*,.,.,8,.,.
O=c1[nH]c2ccc(S(=O)(=O)Nc3ccc(-c4nnc5n4CCCCC5)cc3)cc2o1,-2,56*,i,8,0,-24
O=C(CSc1nnc2c3c4c(sc3nc(C3CC3)n12)CCCC4)NCc1cccs1,-6,.,.,8,.,.
C[C@H]1CC[C@@]2(O[C@H](CCO)C[C@@H](O)[C@@H]2O)O1,-6,1,i,13,9.4*,-18
O=C(C[n+]1ccc2ccccc2c1)c1ccc2ccc3ccccc3c2c1,24,.,.,59*,.,.
CC(=O)c1cccc(NC(=O)c2ccc(-c3ccccc3[N+](=O)[O-])o2)c1,-69,-15,i,47*,1,-4
COC(=O)C1=C(C)N(CCc2ccc(OC)cc2)C(=O)C1,-13,92*,i,9,4,-16
SMILES,EP2 modulator,NCF1 inh,HSV replic up,EP2 antag,Wee1 stabilizer,Furin inhibitor
Fc1ccc(-c2n[nH]c(=S)n2-c2ccc3c(c2)OCCO3)cc1,20,6,i,14,9.1*,-16
CCc1c(C)sc2nc(C)nc(SCC(=O)Nc3ccccc3OC)c12,66*,.,.,9,.,.
COc1ccc(NC(=O)CSc2nnc(-c3ccncc3)n2C)c(OC)c1,-8,.,.,10,.,.
Cc1onc(-c2ccccc2Cl)c1C(=O)Nc1sc2c(c1C(N)=O)CCC(C)C2 (centres undefined),62*,-25,.,.,3,-22
O=C(O)c1cccc(N/N=C/C2=C(Cl)c3cc(Cl)ccc3SC2)c1,63*,1,i,9,-1,-3
O=C(COc1ccc2c(c1)CCC2)N1CCN(c2ccccc2F)CC1,-83,6,i,7,10*,-4
CCC(=O)NCc1cc(-c2nn(C)c(=O)c3ccccc23)ccc1C,23,-2,i,7,2,-14
CN(Cc1ccccc1)c1nc(-c2cccc([N+](=O)[O-])c2)nc2ccccc12,28,-3,i,6,11*,-5
COc1cccc(C2(O)CCN(CCNC(=O)C(C)C)CC2)c1,-19,.,.,7,.,.
CCCc1ncc(CN2CC3CCCC(C2)C3(O)c2ccc(OC)cc2)cn1 (centres undefined),-109,.,.,10,.,.
Cn1cccc1-c1nc2ccc(NC(=O)c3ccc([N+](=O)[O-])cc3)cc2[nH]1,-4,4,i,18,1,-4
Cc1cc(C(=O)N/N=C/c2ccc(-c3cccc(Br)c3)o2)n[nH]1,-22,-26,i,11,10*,-6
O=C(Cn1c2[n+](c3ccccc31)CC(O)CS2)N1CCCCC1 (centres undefined),-14,.,.,11,.,.
COc1ccc(CNC(=O)c2csc(Cc3ccc(Cl)cc3)n2)cc1,-1,-16,.,.,9.5*,-15
CCOc1ccc(C(=O)N2CCC(c3nc(C)ncc3-c3ccncc3)CC2)o1,-113,.,.,.,.,.
Cn1c(=O)c2c(SCC(=O)c3ccccc3)nc(C3CC3)nc2n(C)c1=O,25,0,i,15,-1,-29
Cn1c(SCC(=O)c2ccc(F)cc2)nc2ccccc2c1=O,-6,.,.,11,.,.
C=CCc1cc(C)ccc1OCCOCCC(C(=O)OCC)C(=O)OCC,62*,-7,.,13,1,-15
C/C=C/c1ccc(OCCCCOc2c(OC)cccc2OC)c(OC)c1,-71,-19,i,8,15*,-5
Cc1ccc2[nH]c(C(=O)O)c(-c3ccccc3)c2c1,37,1,i,9,-1,-7
c1ccc(-c2csc(NC3=NCCCCC3)n2)cc1,-1,-6,i,13,-1,-19
Cc1ccc(CN(Cc2nccn2C)C2CC(C)(C)NC(C)(C)C2)o1,-15,.,.,2,.,.
CC1(C)OC[C@@H]2O[C@H](n3cnc4c(N)nc(Cl)nc43)[C@H](OS(C)(=O)=O)[C@H]2O1,-19,.,.,56*,.,.
O=C(O)C1OC2OC3(CCCCC3)OC2C2OC3(CCCCC3)OC12 (centres undefined),9,11,i,8,4,0
O=C(Nc1cccnc1Cl)c1cc([N+](=O)[O-])ccc1Cl,28,4,i,10,-1,-34
O=C(N=Nc1c(O)n(Cc2ccccc2)c2ccccc12)c1cc2ccccc2cc1O,17,40*,i,6,-2,-4
CCc1ccc2[nH]c(=O)c(CN(Cc3nnnn3CCc3ccccc3)CC3CCCO3)cc2c1 (centres undefined),50,.,.,5,.,.
CNC(=O)C1CC(=O)N(CCc2ccc(OC)cc2)C(=Nc2ccc(OC)cc2)S1 (centres undefined),5,-9,i,4,2,27*

# Screening data as filed in PubChem BioAssay.
